# Sfp PPTase inh: Sfp phosphopantetheinyl transferase inhibition. 310,000 tested, 3.5% active. Biochemical Sfp PPTase activity, qHTS. AID 1490. Potency, µM, hits mostly inhibitors;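 further: the enzyme is Sfp with the accession as filed and its product quenches rhodamine fluorescence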
#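 After 15 min at room temperature with compound, 15 nM Sfp received 5 uM rhodamine-CoA plus 12.5 uM BHQ-2-ybbR (50 mM Hepes pH 7.6, 10 mM MgCl2). Rate came from the fluorescence difference over 30 min, ex 525/em 598 nm.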
# JMJD2A Tudor inh: blocks the human JMJD2A Tudor domain. O75164. AlphaScreen JMJD2A-Tudor / H3K4me3 peptide binding. Potency, µM (top dose mostly 114 µM), most hits filed as inhibitors. 390,000 tested, 4.4% active. AID 504339; further: nearly all actives have a fitted effect of over 50% in size
# L3MBTL1 inh: inhibitors of human L3MBTL1; AlphaScreen L3MBTL1–H3K9me1 peptide binding; 230,000 tested, 0.66% active; Q9Y468; AID 485360; Potency, µM (doses to about 57.1 µM), most hits filed as inhibitors; further: nearly all actives have a fitted effect of over 60% in size
#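 First, the protein-peptide complex forms for 30 min at room temperature (L3MBTL1 50 nM, biotinylated H3K9me1 peptide 75 nM). Next, compounds are pin-transferred and incubated 30 min. Finally, AlphaScreen beads are added and read after 30 min.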
# G9a inh: blocks human histone lysine methyltransferase G9a | G9a H3K9 monomethylation, AlphaScreen, 2 h | Potency, µM (doses to about 102 µM), usual class: inhibitors | 350,000 tested, 8.8% active | AID 504332; further: nearly all actives have a fitted effect of over 75% in size
#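 Quantitative HTS format: methyltransferase activity on a biotin-tagged H3K9 peptide is measured by AlphaScreen, using a rabbit anti-monomethyl-H3K9 antibody with streptavidin donor and anti-IgG acceptor beads. Final levels are 20 nM enzyme, 500 nM peptide, 20 uM SAM; 2 h RT.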
# HP1b chromo inh: blocks HP1-beta chromodomain binding to methylated histone tails; AID 540317; Potency, µM (top dose mostly 114 µM), most hits filed as inhibitors; P83916; 390,000 tested, 0.56% active; AlphaScreen HP1-beta / biotin-H3K9me3 peptide binding; further: nearly all actives have a fitted effect of over 70% in size
#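 HP1-beta protein (50 nM final) preincubated 30 min at room temperature with biotinylated H3(1-18)K9me3 peptide (50 nM) in PBS pH 7.4, 0.01% Tween-20, then compound added for 30 min. AlphaScreen streptavidin donor/nickel chelate acceptor beads (10 ug/mL final), 30 min dark, luminescence read.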
# BAZ2B block: inhibitors of human BAZ2B bromodomain; Potency, µM (top dose mostly 114 µM), hits mostly inhibitors; Q9UIF8; AlphaScreen BAZ2B-H3K14Ac peptide displacement; AID 504333; 360,000 tested, 4.4% active; further: nearly all actives have a fitted effect of over 60% in size
#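 BAZ2B 50 nM plus b-H3(5-23)K14Ac 50 nM, PBS pH 7.4/0.01% Tween-20, 30 min RT; compound added (max 110 uM), 30 min RT; streptavidin donor/Ni-chelate acceptor beads 10 ug/mL final, 20 min dark; AlphaScreen read.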
# Hits are given with their value; – = inactive; ? = inconclusive; · = no result given; [ ] = another dose, or the depositor's remark. This is a sample that favours compounds with a hit; in the whole collection about 12% have one here. The call rests on the fitted dose curve; in most records, active means well fitted curve in the direction sought with a large enough effect; inconclusive means small, poorly fitted or top-dose-only effect, or another doubt; inactive means no such curve, though single readings can be large; an effect the other way counts as inactive or inconclusive.
SMILES,Sfp PPTase inh,JMJD2A Tudor inh,L3MBTL1 inh,G9a inh,HP1b chromo inh,BAZ2B block
CC(=O)NC1=NC(=O)/C(=C/c2cn(C(C)=O)nc2-c2ccccc2)S1,28.2µM,22.4µM,–,8.91µM,?,–
O=C(Cn1ccc(C(F)(F)F)n1)N=Nc1c(O)[nH]c2ccc(Br)cc12,–,–,·,–,–,–
CCc1cccc(NC(=O)CS(=O)Cc2nc(-c3ccc(C)cc3)oc2C)c1 (stereo not drawn),–,–,–,45µM,–,–
COc1ccc(-c2nc(N3CCN(S(=O)(=O)c4ccc(C)cc4)CC3)c3ccccc3n2)cc1,·,–,·,·,–,·
CCOc1ccc(NCc2cccn2-c2nnc(N3CCC(C(=O)NCCCN4CCCCC4C)CC3)s2)cc1 (stereo not drawn),–,39.8µM,·,50.1µM,–,?
Cc1ccc(-n2c(=O)c3c(c4cc(C)ccc4n3C)n(CC(=O)N3CCCC3)c2=O)cc1,·,–,·,–,–,–
CN(c1ccccc1)c1ccc(/C=N/N2CCOCC2)cc1,–,45µM,–,?,50µM,50µM
O=C(O)CC1(CC(=O)NCc2cc(F)cc3c2OCOC3)CCCCC1,–,–,–,–,–,?
Cc1ccccc1OCc1nc2ccccc2c(=O)n1/N=C/c1c[nH]c2ccccc12,–,–,–,–,–,–
C=C1C=CS(=O)(=O)N(C(C)C(=O)OC)C1 (stereo not drawn),–,–,·,·,–,·
CCC(C)NCCOCCOc1ccc(Cl)c(C)c1C (stereo not drawn),–,3.55µM,–,?,?,–
N#Cc1cc2cc3c(cc2nc1N1CCCCC1)OCCO3,28µM,–,–,?,–,–
COc1ccc(NC(=O)CN(C)C(=O)CN2C(=O)c3ccc([N+](=O)[O-])cc3C2=O)cc1,–,–,·,–[12.7 µM],–,–
Cc1nnc(N2CCN(C(=O)Nc3cccc(C(F)(F)F)c3)CC2)c2nn(-c3ccccc3)c(C)c12,·,–,·,–,–,–
CC1CCCC(C)N1c1nnc(N)s1 (stereo not drawn),–,–,–,17.8µM,–,–
Cn1c(SCC(=O)c2ccc3c(c2)OCCO3)nnc1C1CC1,70.8µM,–,–,22.4µM,–,–
O=c1c2c(-c3ccccc3)csc2ncn1/N=C/c1cccc([N+](=O)[O-])c1O,–,79µM,·,40µM,–,50µM
Cc1nccn1CC(=O)N/N=C/c1cccc(O)c1,–,–,–,–,–,–
O=C(COc1cccc2cccnc12)Nc1nccs1,–,?,–,–,–,–
CCN(CC)C(=O)COc1ccc(C=O)cc1OC,–,–,–,–,–,–
CC1CC=C(O)C12OCC(C)(C)CO2 (stereo not drawn),·,–,·,·,–,·
CCOc1ccccc1NC(=O)c1ccc(F)c(S(=O)(=O)N2CCN(c3ccc(F)cc3)CC2)c1,·,–,·,–,–,–
S=c1[nH]c(-c2ccccc2)cn1/N=C/c1ccc(Br)cc1,–,–,·,13µM,–,–
CC(C)C(=O)N1CCN(C2=NS(=O)(=O)c3ccccc32)CC1,–,–[11.4 µM],–[11.4 µM],–,–,–
CCCCn1c(N)c(N(CC)C(=O)CSCC(=O)Nc2ccc(OC)cc2)c(=O)[nH]c1=O,·,–,–,50.1µM,–,–
SMILES,Sfp PPTase inh,JMJD2A Tudor inh,L3MBTL1 inh,G9a inh,HP1b chromo inh,BAZ2B block
Cc1ccc2c(c1)N(CC(=O)N1CCCCC1C)C(=O)CO2 (stereo not drawn),–,–,·,–,–,–
COC(=O)c1ccnc(/C=N/O)c1,50µM,35µM,?,?,–,50µM
COc1ccc(NCC(=O)N/N=C/C=C\c2ccccc2)cc1,–,?,?,28µM,–,?
CCCn1c(-c2ccc(F)cc2)nc2c(N3CCCN(Cc4ccccc4)CC3)nc(C)nc21,22.4µM,·,·,·,·,·
COc1cccc(CN(C(=O)c2oc3cc(C)ccc3c2C)C2CCS(=O)(=O)C2)c1 (stereo not drawn),·,–,·,–,–,–
Cc1cccc(OCC(=O)Nc2cc(S(=O)(=O)N3CCCCC3)ccc2N2CCN(C)CC2)c1,–,–,–,–,–,·
C=C(C)C1CC=C(C)/C(=N\NC(=S)Nc2ccc(C)cc2)C1 (stereo not drawn),–,–,–,–,–,?
Cc1cccc(N=C/C(C(=O)C(F)(F)F)=C(\O)c2ccco2)c1,–,–,–,–,–,–
C/C(Cl)=C\Cn1c(O)c(N=NC(N)=S)c2cc(Br)ccc21,–,45µM,–,·,?,10µM
COc1cccc(NC(=O)Cn2c(=O)n(CCc3ccc(OC)c(OC)c3)c(=O)c3ccccc32)c1,·,–,·,–,–,–
CCN(CC)CCN(CC(=O)N(C1CCCCC1)C1CCCCC1)C(=O)c1cccnc1,–,–,?,50µM,–,?
CN(C1CCCCC1)S(=O)(=O)c1cc2c3c(c1)CCN3C(=O)CC2,·,–,–,–,–,–
COc1ccc2cc(C3(C)NC(=O)N(CC(=O)Nc4c(C)n(C)n(-c5ccccc5)c4=O)C3=O)ccc2c1 (stereo not drawn),–,–,–,–,–,–
CSc1nc(N(C)NC(=O)c2ccc(Cl)cc2)c2ccccc2n1,50µM,–,–,–,–,–
COc1ccc2c(c1)C(=O)[C@H](OC(=O)NCCOc1ccccc1)[C@@H](c1ccc(OC)c(Br)c1)O2,–,·,·,·,·,·
COc1ccc2oc(=O)c(-c3csc(Nc4ccc(O)cc4)n3)cc2c1,25µM,–,–,?,–,?
O=S(=O)(c1ccc2c(c1)OCCO2)N1CCN(S(=O)(=O)c2cccc[n+]2[O-])CC1,·,–,·,·,·,·
O=C(COC(=O)C1CC2CCCC(C1)C2=O)Nc1ccc(Cl)cn1 (stereo not drawn),·,–,–,–,–,–
CCn1c(C(=O)NCc2ccccc2C)cc2oc3ccccc3c21,·,?,·,–,–,–
Cc1cc2nc3c(=O)[nH]c(=O)[nH]c3nc2c([N+](=O)[O-])c1N,?,44.7µM,?,31.6µM,?,50.1µM
CCOc1ccc(-c2cc(C(=O)N/N=C(\C)c3cccnc3)c3ccccc3n2)cc1,–,–,·,35.5µM,–,?
CCOC(=O)c1ccccc1NCN1C(=O)CSC1=O,–,–,–,–,–,–
CC(C)c1nnc(NC(=O)c2nc(S(=O)(=O)Cc3ccc(F)cc3)ncc2Cl)s1,–,?,·,8.9µM,–,–
CC(C)(C)NC(=O)C[C@H]1C[C@H](C(=O)N2CCOCC2)[C@@]2(C)c3[nH]c4cc(-c5ccco5)ccc4c3CCN2C1=O,·,?,–,·,–,·
CCC(C)(C)NC(=O)C(c1ccc(C)o1)N(Cc1ccc2c(c1)OCO2)C(=O)c1snc(C(N)=O)c1N (stereo not drawn),–,–,·,–,–,–
SMILES,Sfp PPTase inh,JMJD2A Tudor inh,L3MBTL1 inh,G9a inh,HP1b chromo inh,BAZ2B block
Nc1nonc1-n1nnc(C(=O)N/N=C\c2cccc(Cl)c2)c1CN1CCOCC1,–,–,·,40µM,–,–
O=C(NCCN1C(=O)S/C(=C\c2cccnc2)C1=O)c1cc(S(=O)(=O)N2CCOCC2)ccc1F,–,?,–,40µM,–,–
NNc1nccc(Nc2ccccc2C(=O)O)n1,50µM,?,?,?,–,25µM
CC1(C)Cc2ccccc2C(N/N=C/c2cccc(F)c2)=N1,–,?,–,40µM,–,–
CN(C1CCCCC1)S(=O)(=O)Cc1ccccc1,?,–,–,32µM,–,–
CCC(C)NC(=O)c1c(N)n(/N=C/c2ccccn2)c2nc3ccccc3nc12 (stereo not drawn),10µM,–,–,50µM,–,–

# Source: PubChem BioAssay (National Center for Advancing Translational Sciences (NCATS))
